# Several values for one entry are separate records, joined by “and”; a condition that tells them apart may be missing. Equal entries are not always repeated. Hit rate of the full screen: of about 5,500 compounds, about 2,000 (36%) were called active. About 18% were inconclusive and are not listed. Some of the results follow. Values without a mark were called inactive. Rule as the data show it: active = normalized growth mostly below about 0.91 (no sharp cut-off); inconclusive = no clear call, values can overlap the other calls; inactive = mostly above about 0.92.
# Test: chemical genetic growth profiling, strain panel (AID 1159580);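 also: tested at 20 µM; growth read once vehicle control cultures reached saturation at 30 °C; 1 = growth at the plate median or of vehicle wells; lower values mean less growth of the strain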
# Conditions: S. cerevisiae deletion strains, growth OD
smiles,measurement,setting,value
CC(C)OC(=O)C(C)(C)Oc1ccc(C(=O)c2ccc(Cl)cc2)cc1,normalized growth,"locus YAL013W, strain DEP1, stronger effect = lower value",1.01
same,normalized growth,"locus YAL021C, strain ccr4, stronger effect = lower value",1
same,normalized growth,"locus YAL026C, strain drs2, stronger effect = lower value",0.976
same,normalized growth,"locus YAL030W, strain snc1, stronger effect = lower value",0.971
same,normalized growth,"locus YAL040C, strain CLN3, stronger effect = lower value",1.08
same,normalized growth,"locus YBL061C, strain skt5, stronger effect = lower value",0.966
same,normalized growth,"locus YBR009C, strain hhf1, stronger effect = lower value",0.949
same,normalized growth,"locus YBR021W, strain FUR4, stronger effect = lower value",0.976
same,normalized growth,"locus YBR023C, strain chs3, stronger effect = lower value",0.97
same,normalized growth,"locus YBR171W, strain sec66, stronger effect = lower value",0.965
same,normalized growth,"locus YBR229C, strain ROT2, stronger effect = lower value",1
same,normalized growth,"locus YBR231C, strain swc5, stronger effect = lower value",0.969
same,normalized growth,"locus YBR279W, strain paf1, stronger effect = lower value",0.973
same,normalized growth,"locus YCL011C, strain gbp2, stronger effect = lower value",0.954
same,normalized growth,"locus YCL016C, strain dcc1, stronger effect = lower value",0.975
same,normalized growth,"locus YCL029C, strain bik1, stronger effect = lower value",1.01
same,normalized growth,"locus YCL061C, strain MRC1 (second series), stronger effect = lower value",0.982
same,normalized growth,"locus YCL061C, strain MRC1, stronger effect = lower value",0.981
same,normalized growth,"locus YCL069W, strain vba3, stronger effect = lower value",0.978
same,normalized growth,"locus YCR088W, strain abp1, stronger effect = lower value",0.977
same,normalized growth,"locus YDL005C, strain med2, stronger effect = lower value",0.961
same,normalized growth,"locus YDL035C, strain GPR1, stronger effect = lower value",0.942
same,normalized growth,"locus YDL040C, strain nat1, stronger effect = lower value",0.966
same,normalized growth,"locus YDL074C, strain BRE1, stronger effect = lower value",0.931
same,normalized growth,"locus YDL101C, strain DUN1, stronger effect = lower value",1.01
same,normalized growth,"locus YDL134C, strain PPH21, stronger effect = lower value",0.995
same,normalized growth,"locus YDL185W, strain tfp1, stronger effect = lower value",0.995
same,normalized growth,"locus YDL192W, strain arf1, stronger effect = lower value",0.987
same,normalized growth,"locus YDR001C, strain nth1, stronger effect = lower value",0.971
same,normalized growth,"locus YDR069C, strain doa4, stronger effect = lower value",0.975
same,normalized growth,"locus YDR101C, strain arx1, stronger effect = lower value",0.987
same,normalized growth,"locus YDR137W, strain rgp1, stronger effect = lower value",0.943
same,normalized growth,"locus YDR150W, strain NUM1, stronger effect = lower value",1.01
same,normalized growth,"locus YDR159W, strain sac3, stronger effect = lower value",0.982
same,normalized growth,"locus YDR162C, strain NBP2, stronger effect = lower value",0.671 (active)
same,normalized growth,"locus YDR195W, strain ref2",0.982
same,normalized growth,"locus YDR297W, strain sur2, stronger effect = lower value",0.976
same,normalized growth,"locus YDR318W, strain mcm21, stronger effect = lower value",0.969
same,normalized growth,"locus YDR334W, strain swr1, stronger effect = lower value",0.976
same,normalized growth,"locus YDR335W, strain msn5, stronger effect = lower value",0.977
same,normalized growth,"locus YDR363W, strain ESC2, stronger effect = lower value",0.969
same,normalized growth,"locus YDR388W, stronger effect = lower value",0.983
same,normalized growth,"locus YDR392W, strain spt3, stronger effect = lower value",0.923
same,normalized growth,"locus YDR502C, strain sam2, stronger effect = lower value",0.979
same,normalized growth,"locus YEL003W, strain gim4, stronger effect = lower value",0.979
same,normalized growth,"locus YEL037C, strain rad23, stronger effect = lower value",1.01
same,normalized growth,"locus YEL061C, strain CIN8 (second series), stronger effect = lower value",0.963
same,normalized growth,"locus YEL061C, strain CIN8, stronger effect = lower value",1.01
same,normalized growth,"locus YER002W, strain NOP16, stronger effect = lower value",1
same,normalized growth,"locus YER015W, strain faa2, stronger effect = lower value",0.967
same,normalized growth,"locus YER016W, strain bim1, stronger effect = lower value",0.978
same,normalized growth,"locus YER110C, stronger effect = lower value",0.998
same,normalized growth,"locus YER111C, strain swi4, stronger effect = lower value",0.961
same,normalized growth,"locus YER155C, strain BEM2 (second series), stronger effect = lower value",0.977
same,normalized growth,"locus YER155C, strain BEM2, stronger effect = lower value",1
same,normalized growth,"locus YER167W, strain BCK2, stronger effect = lower value",0.987
same,normalized growth,"locus YFR010W, strain ubp6, stronger effect = lower value",0.964
same,normalized growth,"locus YGL078C, strain dbp3, stronger effect = lower value",0.991
same,normalized growth,"locus YGL086W, strain mad1, stronger effect = lower value",0.979
same,normalized growth,"locus YGL167C, strain pmr1, stronger effect = lower value",0.957
same,normalized growth,"locus YGL173C, strain kem1, stronger effect = lower value",0.977
same,normalized growth,"locus YGL227W, strain vid30, stronger effect = lower value",0.967
same,normalized growth,"locus YGL240W, strain doc1, stronger effect = lower value",0.991
same,normalized growth,"locus YGL248W, strain PDE1, stronger effect = lower value",0.969
same,normalized growth,"locus YGL253W, strain hxk2, stronger effect = lower value",0.972
same,normalized growth,"locus YGR078C, strain PAC10, stronger effect = lower value",0.944 and 0.983
same,normalized growth,"locus YGR135W, strain pre9, stronger effect = lower value",0.987
same,normalized growth,"locus YGR229C, strain SMI1, stronger effect = lower value",0.763 (active)
same,normalized growth,"locus YGR252W, strain gcn5, stronger effect = lower value",0.995
same,normalized growth,"locus YHR013C, strain ard1, stronger effect = lower value",0.963
same,normalized growth,"locus YHR027C, strain rpn1, stronger effect = lower value",0.986
same,normalized growth,"locus YHR030C, strain SLT2, stronger effect = lower value",0.989 and 0.966
same,normalized growth,"locus YHR079C, strain IRE1 (second series), stronger effect = lower value",0.987
same,normalized growth,"locus YHR079C, strain IRE1, stronger effect = lower value",0.952
same,normalized growth,"locus YHR094C, strain hxt1, stronger effect = lower value",0.977
same,normalized growth,"locus YHR129C, strain ARP1, stronger effect = lower value",1
same,normalized growth,"locus YHR142W, strain chs7, stronger effect = lower value",0.966
same,normalized growth,"locus YHR200W, strain rpn10, stronger effect = lower value",0.995
same,normalized growth,"locus YIL066C, strain RNR3, stronger effect = lower value",0.971
same,normalized growth,"locus YIL073C, strain SPO22, stronger effect = lower value",0.741
same,normalized growth,"locus YIL125W, strain kgd1, stronger effect = lower value",0.991
same,normalized growth,"locus YIR030C, strain dcg1, stronger effect = lower value",0.983
same,normalized growth,"locus YJL092W, strain hpr5, stronger effect = lower value",0.975
same,normalized growth,"locus YJL095W, strain BCK1 (second series), stronger effect = lower value",0.981
same,normalized growth,"locus YJL095W, strain BCK1, stronger effect = lower value",0.971 and 0.954
same,normalized growth,"locus YJL115W, strain asf1, stronger effect = lower value",0.972
same,normalized growth,"locus YJL129C, strain trk1, stronger effect = lower value",0.893
same,normalized growth,"locus YJL134W, strain LCB3, stronger effect = lower value",1
same,normalized growth,"locus YJL154C, strain vps35, stronger effect = lower value",0.973
same,normalized growth,"locus YJL164C, strain tpk1, stronger effect = lower value",0.964
same,normalized growth,"locus YJL166W, strain qcr8, stronger effect = lower value",0.955
same,normalized growth,"locus YJL168C, strain set2, stronger effect = lower value",0.983
same,normalized growth,"locus YJL187C, strain SWE1 (second series), stronger effect = lower value",1
same,normalized growth,"locus YJL187C, strain SWE1, stronger effect = lower value",0.97
same,normalized growth,"locus YJR043C, strain POL32, stronger effect = lower value",1.01
same,normalized growth,"locus YJR066W, strain TOR1, stronger effect = lower value",0.873

# Source: PubChem BioAssay AID1159580 (chemical genetic matrix, 2015)
